The record followed here is PubChem BioAssay AID686978 (National Center for Advancing Translational Sciences (NCATS), 2013).

Out of some 420,000 compounds screened, about 64,000 (15%) were called active. Another 27% or so got no clear call; they are omitted. These entries were drawn from the full list. Unmarked numbers belong to inactive results. The call rests on the fitted dose curve; in most records, active means well fitted inhibition curve with a large enough effect; inconclusive means small, poorly fitted or top-dose-only effect; inactive means flat fitted curve, though single readings scatter.
On the % scale 0 is the no-effect control and ±100 the full control effect; potency means the concentration at half of the fitted maximal effect.

The assay in a line: qHTS for Inhibitors of human tyrosyl-DNA phosphodiesterase 1 (TDP1): qHTS in cells in absence of CPT. Further: nearly all actives have a fitted effect of over 55% in size. To be noted: DT40 Tdp1-/- hTDP1 cells, no CPT, ATP luminescence, 48 h; activity change, negative = growth inhibition: at 46.2 µM (top of the series). The method, boiled down:
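Readout: luminescence from CellTiter-Glo after 30 min in the dark at RT. Cells: DT40 Tdp1-/- with stable hTDP1, 400/well. Exposure: compounds alone, ≥48 hr, 37 °C.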
As to `NS(=O)(=O)c1ccc(CCNC(=O)CNC(=O)Cc2ccccc2)cc1`, the “activity change, negative = growth inhibition” value was 12.8%. On the same count and under the same terms, the value for `Cc1ccc(C)c(NC(=O)COC(=O)c2nn(C)c(=O)c3ccccc23)c1` was 8.08%. For `CCOC(=O)Cn1c2c(c(-c3ccccc3OC)cc1=O)CCCC2`, the “activity change, negative = growth inhibition” value was -28.1%. `O=C(Nc1ccccc1C(=O)NCC1CCCO1)c1ccccc1F` (stereo not drawn): the “activity change, negative = growth inhibition” value is 12%. The same measure, in the same setting: as for `CNC(=O)CN1C(=O)NC(c2ccccc2)(c2ccccc2)C1=O`, the figure is -5.71%. Consider `O=C(OCC(=O)N1CCN(c2ccccc2)CC1)c1ccc([N+](=O)[O-])s1`, for which the Potency was 4.61 µM (active). Turning to `CCN(CC)C(=O)C1=C(C)N(Cc2ccc(F)cc2)C(=O)C(CC(=O)NC2CCCC2)C1` (stereo not drawn), the “activity change, negative = growth inhibition” value is -27.4%. Still for that read-out and setting: as for `CCN(CC)C(=O)C1=C(C)N(Cc2ccc(OC)cc2)C(=O)C(CC(=O)NCc2ccco2)C1` (stereo not drawn), the figure is -23.8%; as for `COc1ccc(CN2C(=O)C(CC(=O)NCc3cccc4ccccc34)CC(C(=O)N3CCOCC3)=C2C)cc1` (stereo not drawn), -25.6%. Take `COc1ccccc1NC(=O)CSc1nnc(CNC(=O)c2ccccc2F)o1`: the “activity change, negative = growth inhibition” value was 22.7%. On the same count and under the same terms, the value for `O=C(O)c1cc(S(=O)(=O)NC2CCCc3ccccc32)ccc1O` (stereo not drawn) was 10.8%. Still for that read-out and setting: as for `CCC(C)(NC(=O)c1ccccn1)C(=O)NC1CCCCC1` (stereo not drawn), the figure is 10.8%. Consider `COCC(=O)Nc1cc(C(=O)OC)cc(C(=O)OC)c1`, for which the “activity change, negative = growth inhibition” value was -2.97%.

In the case of `O=[N+]([O-])c1ccc(CN2CC(N3CCC(c4ccccc4)CC3)CS2(=O)=O)cc1` (stereo not drawn), the Potency was 23.1 µM (active). In the case of `CCCOc1ccc(C2NC(=O)NC(c3ccccc3)=C2C(C)=O)cc1OCC` (stereo not drawn), the Potency is 23.1 µM (active). As to `N#Cc1ccc[n+](CC(=O)c2ccc(O)c(O)c2)c1`, the “activity change, negative = growth inhibition” value is -17.2%.

Turning to `COc1cc(C2C(C(=O)c3sc(C)nc3C)=C(O)C(=O)N2CCN(C)C)cc(OC)c1OC` (stereo not drawn), the “activity change, negative = growth inhibition” value was 9.07%. Same read-out and setting: as for `CC(C)CN1CC(C)C(=O)N(c2ccccc2)C1=S` (stereo not drawn), the figure is -12.7%.

Regarding `COc1ccc(CNc2ncncc2-c2ccccc2OC)c(OC)c1`, the “activity change, negative = growth inhibition” value is -11.4%. With `COc1ccc2c(C)cc3nnnn3c2c1`, the “activity change, negative = growth inhibition” value is -26.4%. The same measure, in the same setting: as for `O=C(Nc1ccc(Cl)cc1)c1cc2nc(C3CC3)cc(C(F)(F)F)n2n1`, the figure is -8.12%; as for `COc1ccc(C(=O)NCc2nnc(SCC(=O)Nc3cccc(OC)c3)o2)cc1`, -7.64%. On to `Cc1cccc(OCCCC(=O)Nc2ccc(S(=O)(=O)N3CCCC3)cc2)c1`, for which the Potency was 18.4 µM (active). `Cc1ccc(NC(=O)c2cccc(N(C)C)c2)cc1NC(=O)c1ccc(O)cc1`: the “activity change, negative = growth inhibition” value is -28.1%. As for `COc1cccc(N2CC(NS(=O)(=O)c3ccc(Cl)cc3)CC2=O)c1` (stereo not drawn), the “activity change, negative = growth inhibition” value is -18.3%. As for `COc1ccc(S(=O)(=O)N2CCN(C(C)C(=O)Nc3ccc(C(C)C)cc3)CC2)cc1` (stereo not drawn), the Potency was 14.6 µM (active).

Regarding `CN(Cc1cccnc1)C(=O)c1cc(COc2ccc3ncccc3c2)on1`, the Potency was 8.2 µM (active).

Regarding `C/C(=N\NC(=S)NCc1ccccc1)c1ccc(Cl)cc1`, the Potency is 18.4 µM (active). `Cc1ccc2nc(/C(C#N)=C\c3ccc(OC(=O)c4cccs4)cc3)[nH]c2c1`: the Potency was 6.51 µM (active).

On to `COc1ccc(-c2nc(CN3CCN(c4ncccn4)CC3)c(C)o2)cc1C`, for which the Potency was 20.6 µM (active). Consider `O=C(C1CCCO1)N(Cc1ccccc1)c1ccccc1` (stereo not drawn), for which the “activity change, negative = growth inhibition” value is -1.91%. The same measure, in the same setting: the value for `COc1ccc(N(CC(=O)NCCSCc2cccc(Cl)c2)S(C)(=O)=O)cc1` was -10.8%. For the compound `Cc1cccc(OCC(=O)NCCCNC(=O)c2ccccn2)c1`, the “activity change, negative = growth inhibition” value was 3.27%. Turning to `CCOc1cc(/C=N/NC(=O)c2ccncc2)cc(Br)c1O`, the “activity change, negative = growth inhibition” value was 1.15%.

Consider `CC(C)CNC(=S)NNC(=O)c1ccccc1OC(F)F`, for which the Potency entry is “inactive”. Still for that read-out and setting: as for `NCCCNCCCCN(CCCN)/[N+]([O-])=N/O`, the figure is 13.3 µM (active). With `COc1cccc(OC)c1C(=O)N1CCN(Cc2cccnc2)CC1`, the “activity change, negative = growth inhibition” value is -17.6%. Same read-out and setting: as for `Cc1ccsc1C(=O)OCC(=O)c1cc2ccccc2o1`, the figure is -9.66%. As to `CCCOc1ccc(N2CC(C(=O)Nc3ccccn3)CC2=O)cc1` (stereo not drawn), the “activity change, negative = growth inhibition” value is -2.41%. Same read-out and setting: the value for `NS(=O)(=O)c1cccc(NC(=O)CC23CC4CC(CC(Br)(C4)C2)C3)c1` was -2.07%.

Take `CC1=C(C(=O)N(C)C)CC(CC(=O)NCCN2CCOCC2)C(=O)N1Cc1ccccc1` (stereo not drawn): the “activity change, negative = growth inhibition” value is 8.06%. As to `CCN(Cc1ccncc1)C(=O)[C@@H](CO)c1ccccc1`, the “activity change, negative = growth inhibition” value is 2.72%. For `CCCC(=O)Nc1cccc(-c2cn3ccsc3n2)c1`, the “activity change, negative = growth inhibition” value is -28.8%. For `Cc1ccc2nc(CNC(=O)c3ccccc3)[nH]c2c1`, the “activity change, negative = growth inhibition” value was -0.575%. The same measure, in the same setting: as for `CCc1nnc(NC(=O)C2CCN(C(=O)c3ccccc3C)CC2)s1`, the figure is 6.29%. As for `O=C(CSc1nnc(-c2ccccn2)n1-c1ccccc1)Nc1ccc2c(c1)OCO2`, the “activity change, negative = growth inhibition” value is -6.15%. The same measure, in the same setting: the value for `COc1cccc2cc(-c3nc(Cl)c4c5c(sc4n3)CC(C)CC5)c(=O)oc12` (stereo not drawn) was -0.111%; that for `CSc1ccccc1C(=O)NCc1ccccc1` was 0.357%. For `COc1ccc(S(=O)(=O)NCC(=O)NCc2cc(=O)n(C)c(=O)n2C)cc1F`, the “activity change, negative = growth inhibition” value was 6.72%. For `CS/C(=C\C(=O)c1ccco1)Nc1ccccc1Cl`, the “activity change, negative = growth inhibition” value is -29.9%. As to `O=C(NNc1c2ccccc2nc2ccccc12)c1cc2ccccc2cc1O`, the Potency was 18.4 µM (active). On to `CCOC(=O)CSC1=C(C#N)C(c2sccc2C)CC(=O)N1` (stereo not drawn), for which the Potency is 3.55 µM (active).

Regarding `COc1ccc([N+](=O)[O-])cc1NCC(=O)c1ccc(C)cc1`, the “activity change, negative = growth inhibition” value was -24.8%.
